According to PubChem BioAssay (NCI):
“And” between values parts separate entries of the source, which are not always exact repeats. Identical values can stand only once. Compounds without any hit were thinned out: in the full panel of roughly 83,000, 20% have a hit.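 For each line, cells grew in 96-well plates with the test compound present at a single concentration for 48 hours.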 The source made the active and inactive calls. Rule for the calls: active = growth percent below 10; inactive = the rest.

Tests used:
Assay in all cases: NCI-60 one-dose screen, 48 h (100 = growth as untreated, 0 = no growth, -100 = all killed)
Conditions in all cases: 10 µM unless noted
NCI-H23 lung = test system: NCI-H23 lung
NCI-H226 lung = test system: NCI-H226 lung
NCI-H322M lung = test system: NCI-H322M lung
HOP-62 NSCLC = test system: HOP-62 NSCLC
NCI-H460 lung = test system: NCI-H460 lung
HOP-92 NSCLC = test system: HOP-92 NSCLC
NCI-H522 lung = test system: NCI-H522 lung
A549/ATCC NSCLC = test system: A549/ATCC NSCLC
786-0 renal = test system: 786-0 renal
COLO 205 colon = test system: COLO 205 colon

Measured: growth

Nc1ncnc2c1C(c1ccc([N+](=O)[O-])cc1)c1sc3c(F)cccc3c1O2 (stereo unspecified)
inactive: NCI-H23 lung 86.8% | NCI-H226 lung 62.9% | NCI-H322M lung 93.6% | HOP-62 NSCLC 116% | NCI-H460 lung 89.4% | HOP-92 NSCLC 107% | NCI-H522 lung 84.3% | A549/ATCC NSCLC 99.9% | 786-0 renal 103% | COLO 205 colon 109%

CC(=O)OC[C@]12CCC(C)(C)C=C1[C@H]1CC[C@@H]3[C@@]4(C)CCCNC(C)(C)[C@@H]4CC[C@@]3(C)[C@]1(C)CC2
inactive: NCI-H23 lung 65% | NCI-H226 lung 77.9% | NCI-H322M lung 98.9% | HOP-62 NSCLC 91.8% | NCI-H460 lung 49.4% | HOP-92 NSCLC 83% | NCI-H522 lung 39.4% | A549/ATCC NSCLC 83% | 786-0 renal 82.2%
active: COLO 205 colon 1.01%

CCCCCCCCCCCCCCCCCCn1cc(COc2ccc(C=O)cc2)nn1
inactive: NCI-H23 lung 90.4% | NCI-H226 lung 102% | NCI-H322M lung 108% | HOP-62 NSCLC 104% | NCI-H460 lung 102% | HOP-92 NSCLC 135% | NCI-H522 lung 89% | A549/ATCC NSCLC 91.2% | 786-0 renal 94.9% | COLO 205 colon 113%

O=C(NNC(=S)Nc1ccccc1)c1ccncc1
inactive: NCI-H23 lung 102% | NCI-H226 lung 105% | HOP-62 NSCLC 106% | NCI-H460 lung 118% | HOP-92 NSCLC 90.2% | NCI-H522 lung 97.3% | A549/ATCC NSCLC 107% | 786-0 renal 98.5% | COLO 205 colon 128%

Clc1ccc(/C=N\N2CCCCCC2)cc1
inactive: NCI-H23 lung 97.8% | NCI-H226 lung 93.8% and 125% | NCI-H322M lung 104% | HOP-62 NSCLC 105% and 95.9% | NCI-H460 lung 108% and 119% | NCI-H522 lung 123% and 83.6% | A549/ATCC NSCLC 94.2% and 104% | 786-0 renal 101% and 97.5% | COLO 205 colon 124% and 130%

N#C/C(=C\c1ccc(Br)cc1)n1nnc2c(F)cccc21
active: NCI-H322M lung 0.929% | NCI-H460 lung -33.7% | NCI-H522 lung -52.1% | 786-0 renal -13.5% | COLO 205 colon -15.9%
inactive: NCI-H23 lung 10.3% | NCI-H226 lung 25.5% | HOP-62 NSCLC 53.8% | HOP-92 NSCLC 19.2% | A549/ATCC NSCLC 14.8%

C[C@]12CCc3c(ccc4cc(O)ccc34)[C@@H]1C[C@H](O)[C@@H]2O
inactive: NCI-H23 lung 94.2% | NCI-H226 lung 94.7% | NCI-H322M lung 107% | HOP-62 NSCLC 91.7% | NCI-H460 lung 97.8% | HOP-92 NSCLC 85.6% | NCI-H522 lung 98.1% | A549/ATCC NSCLC 106% | 786-0 renal 111% | COLO 205 colon 109%

O=C1Nc2ccccc2/C1=C/c1cccn1CCCCCn1c2ccccc2c(=O)c2ccccc21
inactive: NCI-H23 lung 69.6% | NCI-H226 lung 70% | NCI-H322M lung 98.8% | HOP-62 NSCLC 58.3% | NCI-H460 lung 95.9% | HOP-92 NSCLC 65.5% | NCI-H522 lung 66.3% | A549/ATCC NSCLC 81.4% | 786-0 renal 105% | COLO 205 colon 56.2%

O=C(CN1C(=O)S/C(=C\C(Cl)=C\c2ccccc2)C1=O)NCCCn1ccnc1
active: NCI-H522 lung -3.5% | 786-0 renal 9.43% | COLO 205 colon 4.93%
inactive: NCI-H23 lung 24% | NCI-H226 lung 41.9% | NCI-H322M lung 90.8% | HOP-62 NSCLC 84.9% | NCI-H460 lung 68.5% | HOP-92 NSCLC 52.5% | A549/ATCC NSCLC 85.2%

CCOC(=O)C(=Cc1ccc(C#N)cc1)C(=O)OCC
inactive: NCI-H23 lung 55.5% | NCI-H322M lung 73.2% | HOP-62 NSCLC 104% | NCI-H460 lung 81.6% | HOP-92 NSCLC 58.3% | A549/ATCC NSCLC 53.2%
active: NCI-H226 lung -36.3% | NCI-H522 lung -24.6% | 786-0 renal 0.647% | COLO 205 colon 4.69%

NC1=CC(=O)c2cccnc2C1=O
active: NCI-H23 lung -33.1% | NCI-H460 lung -53.6% | HOP-92 NSCLC -31.3% | NCI-H522 lung -57.9%
inactive: NCI-H226 lung 59.2% | NCI-H322M lung 71.1% | HOP-62 NSCLC 14.6% | A549/ATCC NSCLC 26.6% | 786-0 renal 26.5% | COLO 205 colon 76.7%

O=C(NCc1ccc(Cn2c(=O)sn(-c3ccc(Cl)cc3)c2=O)cc1)OCc1ccc2c(Cl)cc(Cl)c(O)c2n1
inactive: NCI-H23 lung 44.1% | NCI-H226 lung 56.9% | NCI-H322M lung 45.7% | HOP-62 NSCLC 38.3% | NCI-H460 lung 21.7% | HOP-92 NSCLC 64.7% | NCI-H522 lung 68.8% | A549/ATCC NSCLC 30.5% | 786-0 renal 55.8% | COLO 205 colon 109%

CCNC(=O)Nc1ncccc1OCc1ccc(F)cc1
inactive: NCI-H23 lung 87.1% | NCI-H226 lung 106% | NCI-H322M lung 105% | HOP-62 NSCLC 95.3% | NCI-H460 lung 105% | HOP-92 NSCLC 108% | NCI-H522 lung 86.2% | A549/ATCC NSCLC 99% | 786-0 renal 92.8% | COLO 205 colon 115%

CCCN1C(=O)/C(=c2\sc3n(c2=O)C2C(NN=3)N(CC)C(=O)N2CC)c2ccccc21 (stereo unspecified)
active: NCI-H460 lung 5.57% | NCI-H522 lung 1.15%
inactive: NCI-H23 lung 37.8% | NCI-H226 lung 57.1% | NCI-H322M lung 53.1% | HOP-62 NSCLC 45.8% | HOP-92 NSCLC 67.7% | A549/ATCC NSCLC 26.2% | 786-0 renal 36.5% | COLO 205 colon 17.5%

COC(=O)c1c2c(c(C)[n+]([O-])c1C)C(=O)C(NCCN1CCOCC1)=CC2=O
inactive: NCI-H23 lung 59.7% | NCI-H226 lung 103% | NCI-H322M lung 72.5% | HOP-62 NSCLC 101% | NCI-H460 lung 55.4% | HOP-92 NSCLC 146% | NCI-H522 lung 87.5% | A549/ATCC NSCLC 91.3% | 786-0 renal 89.9%
active: COLO 205 colon 6.73%

CN(C)CCCn1c2c(c3ccc(N4CCNCC4)cc3c1=O)C(=O)c1ccccc1-2
inactive: NCI-H226 lung 14.2% | NCI-H322M lung 13% | HOP-92 NSCLC 18.4%
active: NCI-H23 lung -59.5% | HOP-62 NSCLC -34.7% | NCI-H460 lung -47.9% | NCI-H522 lung 5.51% | A549/ATCC NSCLC -61.7% | 786-0 renal -95.3% | COLO 205 colon 4.57%

Clc1ccc2c(NCCN3CCN(c4ccnc(N5CCCC5)n4)CC3)ccnc2c1
inactive: NCI-H23 lung 56.8% | NCI-H226 lung 80.3% | NCI-H322M lung 44.3% | HOP-62 NSCLC 77.3% | NCI-H460 lung 16.7% | HOP-92 NSCLC 23.3% | NCI-H522 lung 45% | A549/ATCC NSCLC 24.6% | 786-0 renal 29.4%
active: COLO 205 colon -46.5%

CCN(CC)CCCN1C(=O)c2c(c(C)c3c(oc4cc(OC)ccc43)c2C)C1=O
inactive: NCI-H23 lung 105% | NCI-H322M lung 94.2% | HOP-62 NSCLC 109% | NCI-H460 lung 92.6% | HOP-92 NSCLC 87.3% | NCI-H522 lung 104% | A549/ATCC NSCLC 92.5% | COLO 205 colon 86.1%
active: NCI-H226 lung -5.51% | 786-0 renal -79%

O=C([C@H]1C[C@H]1c1ccc(S(F)(F)(F)(F)F)cc1)N1CCN(c2cc(Cl)ccc2C(F)(F)F)CC1
inactive: NCI-H23 lung 91.2% | NCI-H226 lung 75.7% | NCI-H322M lung 90.1% | HOP-62 NSCLC 102% | NCI-H460 lung 95.6% | HOP-92 NSCLC 88.3% | NCI-H522 lung 70.7% | A549/ATCC NSCLC 81.5% | 786-0 renal 89.3% | COLO 205 colon 101%

CCCCCC#CC1OC23CCCCC2C(C#N)(C(=N)O3)C1(C#N)C#N (stereo unspecified)
inactive: NCI-H23 lung 101% | NCI-H226 lung 97.4% | NCI-H322M lung 98.3% | HOP-62 NSCLC 98.8% | NCI-H460 lung 99.8% | HOP-92 NSCLC 90.4% | NCI-H522 lung 77.5% | A549/ATCC NSCLC 75.6% | 786-0 renal 91.4% | COLO 205 colon 117%

CCOC(=O)N(O)c1ccc(/C=C/c2ccccc2)cc1
active: NCI-H226 lung -39.4%
inactive: NCI-H23 lung 75.9% and 51.3% | HOP-62 NSCLC 66.5% | NCI-H460 lung 23.5% and 22% | HOP-92 NSCLC 67.4% | NCI-H522 lung 67.5% and 48.4% | A549/ATCC NSCLC 44% and 77.1% | 786-0 renal 70.3% and 73.7% | COLO 205 colon 88.5% and 84.7%

CN1Cn2c(ccc2C(F)(F)F)C(=O)CS1(=O)=O
inactive: NCI-H23 lung 108% | NCI-H226 lung 111% | NCI-H322M lung 104% | HOP-62 NSCLC 100% | NCI-H460 lung 110% | HOP-92 NSCLC 102% | NCI-H522 lung 103% | A549/ATCC NSCLC 108% | 786-0 renal 96.7% | COLO 205 colon 116%

Cc1nonc1-c1ccc2c(c1)OCO2
inactive: NCI-H23 lung 91.5% and 112% | NCI-H226 lung 94.3% | NCI-H322M lung 113% and 124% | HOP-62 NSCLC 123% and 106% | NCI-H460 lung 106% | NCI-H522 lung 102% and 103% | A549/ATCC NSCLC 90.6% and 98.2% | 786-0 renal 104% and 107% | COLO 205 colon 114% and 140%

NS(=O)(=O)c1ccc(C(=O)N=Nc2c(O)[nH]c3c(F)cccc23)cc1
inactive: NCI-H23 lung 94.9% | NCI-H226 lung 96.8% | NCI-H322M lung 98.2% | HOP-62 NSCLC 97.1% | NCI-H460 lung 111% | HOP-92 NSCLC 98.2% | NCI-H522 lung 91.2% | A549/ATCC NSCLC 99.9% | 786-0 renal 103% | COLO 205 colon 106%
